Results on 28 compounds are retold here after PubChem BioAssay (NCI).

Test systems include T-47D breast; BT-549 breast; MDA-MB-435 melanoma; SW-620 colon; MCF7 breast; HCT-116 colon; HCC-2998 colon; KM12 colon.
Assay in all cases: NCI-60 one-dose screen, 48 h (100 = growth as untreated, 0 = no growth, -100 = all killed)
Common to all, as to conditions: 10 µM unless noted

Structures are written as SMILES. The panel holds about 83,000 compounds, 20% with a hit somewhere; the sample as a whole holds those more often.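 Negative percent growth values reflect cell death: -40 means 40% of the cells present at the start died, and -100 means all died.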 Values without a mark were called inactive. Calls of active or inactive are those of the source. The calls were made as follows: active = growth percent below 10; inactive = the rest.

Take `CC(C)=CCNc1ncnc2c1ncn2C1OC(COP(=O)(O)O)C(O)C1O` (stereo not drawn): the growth in the assay with T-47D breast was 3.18% (active); in the assay with BT-549 breast, 2.41% (active); in the assay on MDA-MB-435 melanoma it was 56.7%; in the assay with SW-620 colon, 37.6%; with MCF7 breast, 16.5%; in the assay on HCT-116 colon, 19.2%. Further, the growth in the assay with HCC-2998 colon and in the assay with KM12 colon was 69.6% in each case.

For `COC(=O)c1c(NC(=O)CSc2nnnn2-c2ccc(OC)cc2)sc(C)c1C`, the growth in the assay on T-47D breast was 92.5%; in the assay with BT-549 breast, 99.6%; with MDA-MB-435 melanoma, 109%; in the assay with SW-620 colon it was 96.2%; with MCF7 breast, 85.8%; in the assay on HCT-116 colon, 92.1%. Also, the growth is 87.6% in the assay with HCC-2998 colon and 98.7% with KM12 colon.

As for `Cc1ncc(C(=O)Nc2ccc(CN3CCN(C)CC3)c(C(F)(F)F)c2)cc1C#Cc1cncc2ncccc12`, the growth with T-47D breast was 83.7%; in the assay on BT-549 breast it was 85.4%; in the assay on MDA-MB-435 melanoma, 36.9%; in the assay with SW-620 colon, 59.6%; with MCF7 breast, 71.9%; in the assay with HCT-116 colon, 42.2%. The growth is 74.5% with HCC-2998 colon and 13.6% in the assay on KM12 colon.

Turning to `CCN(CC)CCNCC(=O)Oc1ccc(/C=C/C(=O)CC(=O)/C=C/c2ccc(OC(=O)CNCCN(CC)CC)c(OC)c2)cc1OC`, the growth is 26.6% with T-47D breast; -49.4% (active) in the assay on BT-549 breast; -30% (active) in the assay on MDA-MB-435 melanoma; -26.5% (active) with SW-620 colon; 11.6% in the assay with MCF7 breast; -9.15% (active) in the assay on HCT-116 colon. In addition, the growth is -24.9% (active) with HCC-2998 colon and -19.5% (active) in the assay on KM12 colon.

As to `COc1cc(OC)c2c(c1Cl)O[C@]1(C2=O)C(OCc2ccccc2)=CC(=O)C[C@H]1C`, the growth in the assay with T-47D breast is 8.09% (active); in the assay on BT-549 breast it was 24.2%; in the assay with MDA-MB-435 melanoma it was -44.5% (active); with SW-620 colon, 19.8%; in the assay with MCF7 breast it was 12.7%; in the assay with HCT-116 colon it was 7.75% (active). Besides, the growth with HCC-2998 colon was -5.11% (active); in the assay on KM12 colon it was 7.93% (active).

Take `CCN1CCN(c2nc(NNC(=O)Cc3ccccc3)nc(N3CCN(C(c4ccccc4)c4ccccc4)CC3)n2)CC1`: the growth was 29.9% in the assay with T-47D breast; 88.1% in the assay with BT-549 breast; -33.7% (active) with MDA-MB-435 melanoma; 16.5% with SW-620 colon; 33.9% in the assay with MCF7 breast; 28.3% with HCT-116 colon. Besides, the growth with HCC-2998 colon was 38.5%; with KM12 colon, 59%.

On to `Cc1cc(Br)c(C)cc1Br`, for which the growth in the assay with T-47D breast was 92.5%; with BT-549 breast it was 99.9%; in the assay on MDA-MB-435 melanoma, 99.8%; with SW-620 colon it was 108%; in the assay on MCF7 breast it was 98.2%; in the assay on HCT-116 colon, 99.1%. The growth was 115% in the assay with HCC-2998 colon and 103% with KM12 colon.

Turning to `O=C1/C(=C/c2ccccc2O)C(=S)SN1Cc1ccco1`, the growth in the assay on T-47D breast is 54.2%; with BT-549 breast, 93.5%; in the assay with MDA-MB-435 melanoma it was 56.4%; in the assay with SW-620 colon, 108%; in the assay on MCF7 breast, 15.7%; with HCT-116 colon it was 87.1%. Further, the growth is 108% in the assay with HCC-2998 colon and 69.5% in the assay on KM12 colon.

Take `N/C(=N\c1nc2ccccc2s1)NC(=O)Nc1ccccc1Cl`: the growth was 37% in the assay with T-47D breast; 18.6% in the assay on BT-549 breast; -31.8% (active) in the assay with MDA-MB-435 melanoma; 27.7% with SW-620 colon; 21.1% in the assay on MCF7 breast; 13% in the assay with HCT-116 colon. Moreover, the growth with HCC-2998 colon is 14.2%; in the assay with KM12 colon it was 12.7%.

Regarding `CCN(CC)c1ccc(/C=C/C(=O)c2cccc(NS(C)(=O)=O)c2)cc1`, the growth in the assay on T-47D breast was 44.3%; in the assay with BT-549 breast it was 58.3%; in the assay on MDA-MB-435 melanoma, 22.7%; in the assay on SW-620 colon it was 22.1%; in the assay with MCF7 breast, 22.8%; with HCT-116 colon, 25.8%. The results for the growth in the assay on HCC-2998 colon and in the assay on KM12 colon were 23.2% and 17.1%, respectively.

As to `O=C(NCCCl)NCCN1c2nc3ccccc3cc2Sc2cc3ccccc3nc21`, the growth in the assay on T-47D breast was 69%; with BT-549 breast, 40.3%; in the assay with MDA-MB-435 melanoma it was 58.5%; in the assay with SW-620 colon it was 41.3%; with MCF7 breast, 18.3%; in the assay with HCT-116 colon, 31.3%. For the same compound, the growth in the assay on HCC-2998 colon was 35.1%; with KM12 colon it was 71.9%.

For `Clc1ccc2c(c1)C(Br)c1cc(Cl)cc(Cl)c1-2` (stereo not drawn), the growth in the assay on T-47D breast was 73%; in the assay with BT-549 breast it was 87.3%; with MDA-MB-435 melanoma, 85.7%; in the assay on SW-620 colon, 60.4%; in the assay on MCF7 breast, 69%; with HCT-116 colon it was 65.4%. In addition, the growth in the assay with KM12 colon was 98.3%.

With `C=C(CN1CCc2c([nH]c3ccccc23)C1)c1ccc(C(=O)Nc2ccon2)cc1`, the growth in the assay on T-47D breast was 22.8%; in the assay with BT-549 breast it was 55.4%; in the assay on MDA-MB-435 melanoma, 101%; in the assay with SW-620 colon, 102%; in the assay on MCF7 breast, 87.7%; in the assay with HCT-116 colon, 91.9%. Moreover, the growth with KM12 colon was 141%.

As to `O=C(Nc1ccc2c(c1)C(=O)c1ccccc1-2)c1ccccc1`, the growth is 73.2% with T-47D breast; 104% with BT-549 breast; 101% in the assay on MDA-MB-435 melanoma; 55.4% in the assay with SW-620 colon; 48% in the assay on MCF7 breast; -20.7% (active) in the assay with HCT-116 colon. In the assay with KM12 colon, the growth is 87.3%.

Take `O=C(NC1CCCCC1)c1ccc(Nc2ncnc3c2cnn3-c2ccccc2)cc1`: the growth is 76.8% in the assay on T-47D breast; 59.8% in the assay on BT-549 breast; 81.2% in the assay with MDA-MB-435 melanoma; 72.9% in the assay on SW-620 colon; 82.8% with MCF7 breast; 37.6% in the assay with HCT-116 colon. Moreover, the growth in the assay with KM12 colon was 88.5%.

With `Cc1ccc(NC(=O)c2sc3nc4c(cc3c2N)C(=O)CCC4)cc1`, the growth is 94.7% with T-47D breast; 86.4% in the assay with BT-549 breast; 14.6% with MDA-MB-435 melanoma; 67% in the assay with SW-620 colon; 67.7% in the assay with MCF7 breast; 91.7% with HCT-116 colon. The growth in the assay with HCC-2998 colon is 80.2%; in the assay on KM12 colon, 56.7%.

For the compound `CCOC(=O)/C(=C/CC/C(C)=C/CC/C(C)=C/CCc1ccoc1)CC(=O)N1CCCCC1`, the growth with T-47D breast is 27.7%; in the assay with BT-549 breast it was 88%; with MDA-MB-435 melanoma, 34.1%; in the assay with SW-620 colon, 64.6%; with MCF7 breast it was 32%; with HCT-116 colon it was 44.9%. Moreover, the growth with KM12 colon is 49%.

In the case of `Cc1sc2nc3c4ccccc4c(NCCCN(C)C)nn3c(=O)c2c1C`, the growth in the assay on T-47D breast is 85.2%; in the assay on BT-549 breast, 66.7%; with MDA-MB-435 melanoma it was 24.8%; in the assay on SW-620 colon, -43.7% (active); in the assay with MCF7 breast, 23.8%; in the assay on HCT-116 colon it was 36.1%. Moreover, the growth in the assay with KM12 colon was 31.5%.

On to `O=CNc1ccc2c(c1)Cc1cc([N+](=O)[O-])ccc1-2`, for which the growth was 29.1% in the assay with T-47D breast; 16.5% with BT-549 breast; -27.9% (active) in the assay with MDA-MB-435 melanoma; 32.4% in the assay on SW-620 colon; 16.3% in the assay with MCF7 breast; 11.7% in the assay with HCT-116 colon. Also, the growth in the assay with KM12 colon was 13.9%.

Consider `O=C(Oc1ccccc1)C(Br)C(Br)c1ccccc1` (stereo not drawn), for which the growth was 94% in the assay on T-47D breast; 99.9% in the assay with BT-549 breast; 94.5% with MDA-MB-435 melanoma; -77% (active) with SW-620 colon; 49.5% with MCF7 breast; 61.2% in the assay with HCT-116 colon. Also, in the assay with KM12 colon, the growth is 71.9%.

With `CC(=O)[C@H]1CC[C@H]2[C@@H]3C[C@H](C)C4=CC(=O)CC[C@]4(C)[C@H]3C(=O)C[C@]12C`, the growth in the assay with T-47D breast is 87.5%; in the assay on BT-549 breast, 98%; with MDA-MB-435 melanoma, 119%; in the assay on SW-620 colon, 98.6%; in the assay with MCF7 breast it was 99.3%; in the assay with HCT-116 colon it was 93.1%. Further, the growth with KM12 colon is 110%.

Consider `CC(=O)OCC(=O)[C@@]1(O)CC[C@H]2[C@@H]3CCC4=CC(=O)CC[C@]4(C)[C@@]3(F)[C@@H](O)C[C@@]21C`, for which the growth in the assay on T-47D breast is 109%; in the assay with BT-549 breast, 103%; with MDA-MB-435 melanoma it was 115%; in the assay on SW-620 colon, 98.3%; in the assay with MCF7 breast, 87.3%; with HCT-116 colon, 106%. The growth with KM12 colon was 109%.

For the compound `Cc1ccccc1NC(=O)NC(CC(N)=O)c1ccc2c(c1)nc(-c1cccc(Oc3ccc(C(C)(C)C)cc3)c1)n2CCCN1CCCCC1C` (stereo not drawn), the growth in the assay on T-47D breast is 47.4%; with BT-549 breast, 93.7%; in the assay with MDA-MB-435 melanoma, -53.7% (active); in the assay on SW-620 colon, -62.2% (active); in the assay with MCF7 breast, -76.3% (active); in the assay with HCT-116 colon, -73.7% (active). The growth in the assay with KM12 colon was -35.3% (active).

For the compound `CCOC(=O)OCC(=O)[C@@]1(O)CC[C@H]2[C@@H]3CCC4=CC(=O)CC[C@]4(C)[C@H]3[C@@H](O)C[C@@]21C`, the growth was 91.4% in the assay on T-47D breast; 101% in the assay on BT-549 breast; 111% with MDA-MB-435 melanoma; 98.3% with SW-620 colon; 94.9% with MCF7 breast; 98.3% in the assay on HCT-116 colon. For the same compound, in the assay on KM12 colon, the growth is 106%.

Turning to `c1ccc(CN=C(NCc2ccccc2)NCc2ccccc2)cc1`, the growth with T-47D breast is 26.3%; in the assay with BT-549 breast, 82.2%; with MDA-MB-435 melanoma it was 66.9%; with SW-620 colon, 77.3%; with MCF7 breast it was 36.5%; in the assay with HCT-116 colon, 46.4%. Also, the growth in the assay with KM12 colon was 62.6%.

As for `O=C(Nc1ccccc1OC(=O)c1ccccc1)c1ccccc1`, the growth was 67% with T-47D breast; 72.7% in the assay with BT-549 breast; 104% in the assay on MDA-MB-435 melanoma; 23.6% in the assay with SW-620 colon; 27.2% in the assay with MCF7 breast; 9.26% (active) in the assay with HCT-116 colon. For the same compound, in the assay with KM12 colon, the growth is 25.7%.

As to `OC(c1cc(-c2cccc(Cl)c2)nc2ccccc12)C1CCCCN1` (stereo not drawn), the growth is -71.6% (active) in the assay on T-47D breast; 67% with BT-549 breast; -56.9% (active) in the assay on MDA-MB-435 melanoma; -66.6% (active) with SW-620 colon; -86.9% (active) in the assay with MCF7 breast; -89.8% (active) with HCT-116 colon. Besides, the growth with KM12 colon is -88.1% (active).

As to `COc1cccc(/C=N/Nc2nc3ccccc3s2)c1OC`, the growth is 67.5% in the assay with T-47D breast; 78.5% in the assay on BT-549 breast; 91.5% in the assay on MDA-MB-435 melanoma; 96.7% with SW-620 colon; 63.2% in the assay with MCF7 breast; 42.5% with HCT-116 colon. Further, in the assay on KM12 colon, the growth was 70.5%.
